# Data from PubChem BioAssay (EPA / NIEHS).
# Values joined by “and” are separate entries in the source; they are usually repeats but may differ in a detail not shown here. Identical values can stand only once. Inconclusive results are not listed. Active and inactive are the calls of the source. How the source made its calls: active means hit-call score of the fitted dose curve at least 0.9, where 1 is the maximum; inconclusive means response in the unintended direction; inactive means score below 0.9.
# Biological target: human MET Proto-Oncogene, Receptor Tyrosine Kinase (MET), MET (gene 4233) (UniProt P08581)
# Assay: NVS_ENZ_hMet: NovaScreen (NVS) Enzymatic Assay for human MET Proto-Oncogene, Receptor Tyrosine Kinase (MET) (AID 2283180)
# Experimental: NVS_ENZ_hMet is a biochemical, single-readout assay that uses extracted gene-proteins in a cell-free assay. Measurements were taken 1 hour after chemical dosing in a 384-well plate.NVS_ENZ_hMet is one of one assay component(s) measured or calculated from the NVS_ENZ_hMet assay. It is designed to make measurements of enzyme activity, a form of enzyme reporter, as detected with fluorescence intensity signals by Fluorescence and electrophoretic mobility shift technology.Data from the assay component NVS_ENZ_hMet was analyzed into 1 assay endpoint. This assay endpoint, NVS_ENZ_hMet, was analyzed in the positive analysis fitting direction relative to DMSO as the negative control and baseline of activity. Using a type of enzyme reporter, loss-of-signal activity can be used to understand changes in the enzymatic activity as they relate to the gene MET. Furthermore, this assay endpoint can be referred to as a primary readout, because this assay has produced multiple assay endpoints where this one serves a enzymatic activity function. To generalize the intended target to other relatable targets, this assay endpoint is annotated to the kinase intended target family, where the subfamily is receptor tyrosine kinase.
# Binding assays used specific radioligands (tritiated, iodinated) with non-radioactive competitive displacement ligands in agonist or antagonist protocols (as indicated) and various reference compounds and inhibitors to titrate specific binding to receptors and transporters. Most enzyme assays (CYPs, kinases, phosphatases, proteases, HDACs) used recombinant protein and specific substrates (fluorescence mostly, some colorimetric and radioactive) and inhibitors, followed by a biochemical separation of substrate and product. All assays for the biochemical HTS were initially run in duplicate at a single concentration (10 uM for CYP450 assays and 25 uM for all others). Assay-chemical combinations meeting a pre-defined threshold (e.g., 30% inhibition and other criteria defined below) were then run in singleton concentration-response format with maximum concentration of 20 uM for CYPs and 50 uM for all others. Each assay was run with positive and negative controls, and concurrent controls on every plate. The follow-up (secondary) screen tested active chemical-pairs in concentration series, as well as a few additional assays not tested in the primary screen, some selected negative inactives, and several cases re-run in the concentration series for confirmatory purposes.
# human MET Proto-Oncogene, Receptor Tyrosine Kinase (MET), MET (gene 4233), sequence (P08581 whole entry, looked up): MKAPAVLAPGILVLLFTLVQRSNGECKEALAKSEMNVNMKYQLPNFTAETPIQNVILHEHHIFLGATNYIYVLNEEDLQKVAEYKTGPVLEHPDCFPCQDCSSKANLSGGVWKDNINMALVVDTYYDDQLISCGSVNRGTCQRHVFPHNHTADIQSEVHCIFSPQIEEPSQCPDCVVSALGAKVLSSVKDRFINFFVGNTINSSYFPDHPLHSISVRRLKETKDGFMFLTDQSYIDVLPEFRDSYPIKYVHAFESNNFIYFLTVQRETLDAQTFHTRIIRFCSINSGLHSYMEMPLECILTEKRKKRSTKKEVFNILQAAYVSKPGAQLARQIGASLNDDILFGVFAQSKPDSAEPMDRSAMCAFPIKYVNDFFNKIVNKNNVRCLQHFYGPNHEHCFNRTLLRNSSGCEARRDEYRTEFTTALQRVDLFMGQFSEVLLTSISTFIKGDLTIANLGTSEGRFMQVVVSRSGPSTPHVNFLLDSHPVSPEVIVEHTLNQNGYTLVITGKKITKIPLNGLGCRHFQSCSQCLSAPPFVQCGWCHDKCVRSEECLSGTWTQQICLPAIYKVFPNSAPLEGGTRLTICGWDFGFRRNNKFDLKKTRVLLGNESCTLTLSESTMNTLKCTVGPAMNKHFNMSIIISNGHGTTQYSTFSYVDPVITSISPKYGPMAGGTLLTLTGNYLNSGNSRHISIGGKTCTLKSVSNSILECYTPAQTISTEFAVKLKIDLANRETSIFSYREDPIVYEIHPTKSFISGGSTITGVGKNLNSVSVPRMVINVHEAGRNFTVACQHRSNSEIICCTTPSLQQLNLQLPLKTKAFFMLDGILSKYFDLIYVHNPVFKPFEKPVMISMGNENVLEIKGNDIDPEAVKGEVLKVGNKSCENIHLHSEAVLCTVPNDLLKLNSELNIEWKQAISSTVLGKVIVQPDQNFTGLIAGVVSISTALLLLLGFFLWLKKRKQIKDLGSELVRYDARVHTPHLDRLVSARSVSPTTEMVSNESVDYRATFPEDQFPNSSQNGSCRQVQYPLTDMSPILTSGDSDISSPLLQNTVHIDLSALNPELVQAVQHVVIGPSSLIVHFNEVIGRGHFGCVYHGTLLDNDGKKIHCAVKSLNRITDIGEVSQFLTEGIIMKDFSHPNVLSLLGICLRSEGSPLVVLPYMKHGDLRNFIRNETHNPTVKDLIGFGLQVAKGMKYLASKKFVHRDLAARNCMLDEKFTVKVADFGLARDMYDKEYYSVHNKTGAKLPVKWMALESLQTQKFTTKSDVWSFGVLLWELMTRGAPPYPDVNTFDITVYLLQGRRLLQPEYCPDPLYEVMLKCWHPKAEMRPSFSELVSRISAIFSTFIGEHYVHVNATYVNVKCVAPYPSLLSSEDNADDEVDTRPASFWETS
Structure (SMILES),outcome,AC50
O=C(O)c1cccc(Oc2ccccc2)c1,inactive,–
O=C(Oc1ccccc1)c1cccc(C(=O)Oc2ccccc2)c1,inactive,–
CCN(CC)C(=O)c1cc(S(=O)(=O)Cc2ccccc2)c(N2CCC(c3ccccc3)CC2)cc1N(CC)CCN(C)C,inactive,–
COc1cc(C(=O)NC2CCN(C)CC2)ccc1Nc1ncc2c(n1)N(C1CCCC1)CC(F)(F)C(=O)N2C,inactive,–
CCc1nc(N)nc(N)c1-c1ccc(Cl)cc1,inactive,–
CNS(=O)(=O)c1cc(C(=O)N2CCC(CCN3C4CCC3CC(n3c(C)nc5ccccc53)C4)(c3cccc(F)c3)CC2)c(Cl)cc1F (stereo not given),inactive,–
N[C@@H](Cc1cc(I)c(Oc2ccc(O)c(I)c2)c(I)c1)C(=O)O,inactive,–
CC/C(=C(\c1ccccc1)c1ccc(OCCN(C)C)cc1)c1ccccc1,inactive,–
CC(C)CCCCCCc1ccc(O)cc1,inactive,–
CC(C)=CCC/C(C)=C/CO,inactive,–
O=C(c1ccccc1)c1ccccc1,inactive,–
Cc1ccc(N)cc1O,inactive,–
c1ccc2ccccc2c1,inactive,–
O=C(O)Cc1cc(I)c(Oc2cc(I)c(O)c(I)c2)c(I)c1,–,26.7 µM (active)
O=C(O)c1ccc2c(c1)nc(C(=O)NC1CCN(C3CC3)CC1)n2Cc1cc(-c2ccc(Cl)s2)on1,inactive,–
N#CCCCCC#N,inactive,–
CCCCc1ccc2c(n1)[C@@H](c1ccc(OC)cc1C[C@H](C)C(=O)O)[C@H](C(=O)O)[C@H]2c1ccc2c(c1)OCO2,inactive,–
O=C(O)c1cc(N=Nc2ccc(S(=O)(=O)Nc3ccccn3)cc2)ccc1O,inactive,–
NCCO,inactive,–
FC(F)(F)C(F)(F)C(F)(F)C(F)(F)C(F)(F)C(F)(F)CCI,inactive,–

Structure (SMILES),outcome,AC50
CCCCCCCCCCCCCCOS(=O)(=O)O,–,18.5 µM (active)
CC(O)CO (stereo not given),inactive,–
O=C1NC(=O)C(c2ccccc2)(c2ccccc2)N1,inactive,–
CC(=O)Oc1ccccc1C(=O)O,inactive,–
S=C(S)NCCNC(=S)S.[Mn+2].[S-]C([S-])=NCCN=C([S-])[S-].[Zn+2],–,11 µM (active) and 4.32 µM (active) and 18.9 µM (active)
COCC(C)OCC(C)O (stereo not given),inactive,–
CCCCCCCCCCCCc1ccccc1S(=O)(=O)O,–,26.2 µM (active)
Nc1ccccc1N,–,32.2 µM (active)
CCCOC(=O)c1cc(O)c(O)c(O)c1,inactive,–
CN(C)c1ccc(N=NS(=O)(=O)O)cc1,inactive,–
Fc1ccccc1[C@@H](F)COC1CCC(Nc2ncnc3[nH]ncc23)CC1 (stereo not given in full),inactive,–
OCC(CO)n1cnc(-c2ccc(F)cc2)c1-c1ccnc(Oc2ccccc2)n1,inactive,–
Cc1ncc([C@@H](CCCCCCc2ccc3c(n2)NCCC3)CC(=O)O)cn1,inactive,–
O=C(NO)C1(NS(=O)(=O)c2ccc(Oc3ccc(F)cc3)cc2)CCOCC1,inactive,–
O=c1[nH]cnc2c1ncn2[C@H]1CC[C@@H](CO)O1,inactive,–
CCN(Cc1cccnc1)C(=O)c1cccc(Cl)c1[C@]1(C)C(=O)N(Cc2ccc(OC)cc2OC)c2ccc(Cl)cc21,inactive,–
CCN(CC)CCNc1ccc(CNC=O)c2sc3ccc(OC)cc3c(=O)c12,inactive,–
S=C([S-])NCCNC(=S)[S-].[Mn+2],–,20.5 µM (active)
COc1ccc(OC(F)(F)F)cc1CN[C@H]1CCCN[C@H]1c1ccccc1,inactive,–
Cc1nc(-c2ccccn2)ncc1C(=O)Nn1cc(C)c2cc(F)ccc21,inactive,–
